Conditions in all cases: modulator concentration 10 µM
Assay [1] concerns RAW-Dual (murine macrophage reporter line). In words: NF-kB reporter (SEAP) activity fold change vs agonist alone; higher = enhanced NF-kB activity. In outline:
(§1)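 RAW-Dual murine macrophage reporter cells were plated at 50 000 per well in 384-well plates, pin-transferred compound to 10 μM final, and pre-incubated for 1 hour at 37 °C before a PRR agonist was added and the cells incubated overnight. NF-κB activity was read from supernatant SEAP with QUANTI-Blue at 620 nm absorbance, and IRF activity from Lucia luciferase with QUANTI-Luc by luminescence. Each signal was expressed as fold change by dividing by the mean agonist-only control on the same plate. Two replicate plates were averaged, with errors obtained by propagation.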

The test system is the same in assay [2]. In words: IRF reporter (Lucia luciferase) activity fold change vs agonist alone; higher = enhanced IRF activity. In outline:
as §1

Assay [3] shares this test system. In words: viability score (confluency relative to resting cells, overnight) (fraction); higher = more viable, active = viable (0.7 or more). In a few lines:
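Two confluency masks, generated with IncuCyte software over all imaged wells, were applied to IncuCyte images of RAW-Dual macrophages. The cells, in 384-well plates, had been exposed overnight to 10 μM final compound. The viability score is confluency as a fraction of resting cells, and a compound met the cutoff only with both masks above 70% of resting cells.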

The mark [4] stands for this setting: agonist: CpG ODN 1826 0.5 ug/mL.

± gives the standard deviation.

On to `O=C(NCCN1CCOCC1)c1cc2nc(-c3ccccc3)cc(C(F)(F)F)n2n1`, for which the NF-kB reporter turned out to be 0.898 ± 0.078 in assay [1] (setting [4]), 1.06 ± 0.091 in assay [1] (agonist: LPS 0.1 ug/mL) and 0.933 ± 0.061 in assay [1] (agonist: MPLA […]). Also, the IRF reporter stood at 0.607 ± 0.033 in assay [2] (agonist: 3'3'-cGAMP 10 ug/mL), 1.09 ± 0.098 in assay [2] (agonist: LPS 0.1 ug/mL) and 1.01 ± 0.09 in assay [2] (agonist: MPLA […]). In addition, the viability score in assay [3] is 1 (active).

Take `Cc1ccc(-n2c(=O)c3c4c(sc3n3c(S)nnc23)CCCC4)cc1`: the NF-kB reporter in assay [1] (setting [4]) was 0.968 ± 0.063; in assay [1] (agonist: LPS 0.1 ug/mL) it was 1.07 ± 0.069; in assay [1] (agonist: MPLA […]), 0.923 ± 0.1. Further, the IRF reporter in assay [2] (agonist: 3'3'-cGAMP 10 ug/mL) was 0.959 ± 0.035; in assay [2] (agonist: LPS 0.1 ug/mL) it was 1.41 ± 0.21; in assay [2] (agonist: MPLA […]) it was 1.15 ± 0.1. The viability score in assay [3] is 0.993 (active).

Turning to `CCOC(=O)C(CCCOc1c(C)cc(Cl)cc1C)C(=O)OCC`, the NF-kB reporter in assay [1] (setting [4]) turned out to be 0.961 ± 0.078; in assay [1] (agonist: LPS 0.1 ug/mL), 0.909 ± 0.069; in assay [1] (agonist: MPLA […]), 1.08 ± 0.086. Also, the IRF reporter amounted to 0.985 ± 0.04 in assay [2] (agonist: 3'3'-cGAMP 10 ug/mL), 0.95 ± 0.045 in assay [2] (agonist: LPS 0.1 ug/mL) and 1.22 ± 0.17 in assay [2] (agonist: MPLA […]). Also, in assay [3], the viability score is 0.997 (active).

In the case of `CN(C)CCCN1c2ccccc2Sc2ccc(Cl)cc21.Cl`, the figures for the NF-kB reporter in assay [1] (setting [4]), in assay [1] (agonist: LPS 0.1 ug/mL) and in assay [1] (agonist: MPLA […]) were 0.377 ± 0.029, 0.997 ± 0.096 and 1.87 ± 0.041, respectively. The IRF reporter in assay [2] (agonist: 3'3'-cGAMP 10 ug/mL) was 1.07 ± 0.073; in assay [2] (agonist: LPS 0.1 ug/mL) it was 1.13 ± 0.1; in assay [2] (agonist: MPLA […]), 1.37 ± 0.17. Moreover, the viability score in assay [3] was 0.306 (inactive).

Consider `CN(C)c1ccc(O)c2c1C[C@H]1C[C@H]3[C@H](N(C)C)C(O)=C(C(N)=O)C(=O)[C@@]3(O)C(O)=C1C2=O.Cl`, for which the NF-kB reporter was 0.96 ± 0.072 in assay [1] (setting [4]), 0.927 ± 0.052 in assay [1] (agonist: LPS 0.1 ug/mL) and 0.959 ± 0.03 in assay [1] (agonist: MPLA […]). The IRF reporter was 1.36 ± 0.37 in assay [2] (agonist: 3'3'-cGAMP 10 ug/mL), 1.04 ± 0.14 in assay [2] (agonist: LPS 0.1 ug/mL) and 1.09 ± 0.17 in assay [2] (agonist: MPLA […]). Moreover, the viability score in assay [3] is 0.999 (active).

For `NCC1OC(OC2C(CO)OC(OC3C(O)C(N)CC(N)C3OC3OC(CN)C(O)C(O)C3N)C2O)C(N)C(O)C1O.O=S(=O)(O)O` (stereo unspecified), the NF-kB reporter was 1.21 ± 0.096 in assay [1] (setting [4]), 1.01 ± 0.074 in assay [1] (agonist: LPS 0.1 ug/mL) and 1.13 ± 0.12 in assay [1] (agonist: MPLA […]). Further, the IRF reporter in assay [2] (agonist: 3'3'-cGAMP 10 ug/mL) worked out at 0.993 ± 0.031; in assay [2] (agonist: LPS 0.1 ug/mL) it was 1.22 ± 0.12; in assay [2] (agonist: MPLA […]), 1.29 ± 0.18. The viability score in assay [3] is 1.02 (active).

Consider `CC(=O)N1CCC(C(=O)N2CCOCC2CN(C)C)CC1.O=CO` (stereo unspecified), for which the NF-kB reporter in assay [1] (setting [4]) was found to be 0.979 ± 0.11; in assay [1] (agonist: LPS 0.1 ug/mL) it was 1.08 ± 0.17; in assay [1] (agonist: MPLA […]), 0.924 ± 0.064. Further, the IRF reporter was 0.992 ± 0.08 in assay [2] (agonist: 3'3'-cGAMP 10 ug/mL), 1.13 ± 0.089 in assay [2] (agonist: LPS 0.1 ug/mL) and 1.06 ± 0.082 in assay [2] (agonist: MPLA […]). In addition, the viability score in assay [3] was 0.992 (active).

Take `COC(=O)Nc1nc2ccc(S(=O)c3ccccc3)cc2[nH]1` (stereo unspecified): the NF-kB reporter amounted to 1.1 ± 0.065 in assay [1] (setting [4]), 1.04 ± 0.11 in assay [1] (agonist: LPS 0.1 ug/mL) and 1.12 ± 0.059 in assay [1] (agonist: MPLA […]). Besides, the IRF reporter in assay [2] (agonist: 3'3'-cGAMP 10 ug/mL) was found to be 0.279 ± 0.081; in assay [2] (agonist: LPS 0.1 ug/mL), 0.924 ± 0.11; in assay [2] (agonist: MPLA […]), 0.536 ± 0.18. The viability score in assay [3] was 1.01 (active).

Take `c1ccc(CC(=NNc2ccccc2)c2ccc(-c3ccccc3)cc2)cc1`: the NF-kB reporter was determined as 0.855 ± 0.091 in assay [1] (setting [4]), 0.879 ± 0.069 in assay [1] (agonist: LPS 0.1 ug/mL) and 1.07 ± 0.11 in assay [1] (agonist: MPLA […]). Also, the values for the IRF reporter in assay [2] (agonist: 3'3'-cGAMP 10 ug/mL), in assay [2] (agonist: LPS 0.1 ug/mL) and in assay [2] (agonist: MPLA […]) were 0.657 ± 0.028, 1.3 ± 0.2 and 1.35 ± 0.28, respectively. Further, the viability score in assay [3] was 1.03 (active).

Consider `CCN(C=Nc1sc2c(c1C#N)CC(C)(C)NC2(C)C)CC`, for which the NF-kB reporter in assay [1] (setting [4]) amounted to 0.759 ± 0.059; in assay [1] (agonist: LPS 0.1 ug/mL), 0.93 ± 0.054; in assay [1] (agonist: MPLA […]) it was 0.901 ± 0.093. Besides, the IRF reporter was 0.969 ± 0.044 in assay [2] (agonist: 3'3'-cGAMP 10 ug/mL), 1.24 ± 0.071 in assay [2] (agonist: LPS 0.1 ug/mL) and 1.29 ± 0.22 in assay [2] (agonist: MPLA […]). Moreover, the viability score in assay [3] is 0.992 (active).

As to `Cn1nccc1C(=O)N1CCC(O)(C(F)(F)F)CC1`, the results for the NF-kB reporter in assay [1] (setting [4]), in assay [1] (agonist: LPS 0.1 ug/mL) and in assay [1] (agonist: MPLA […]) were 1.22 ± 0.29, 0.996 ± 0.082 and 1.01 ± 0.078, respectively. The results for the IRF reporter in assay [2] (agonist: 3'3'-cGAMP 10 ug/mL), in assay [2] (agonist: LPS 0.1 ug/mL) and in assay [2] (agonist: MPLA […]) were 0.92 ± 0.033, 1.14 ± 0.13 and 1.3 ± 0.19, respectively. Besides, in assay [3], the viability score was 0.997 (active).

With `O=C1SC(=Cc2ccc([N+](=O)[O-])cc2)C(=O)N1Cc1ccccc1`, the NF-kB reporter in assay [1] (setting [4]) is 0.98 ± 0.064; in assay [1] (agonist: LPS 0.1 ug/mL), 1.04 ± 0.069; in assay [1] (agonist: MPLA […]), 0.951 ± 0.071. Moreover, the IRF reporter in assay [2] (agonist: 3'3'-cGAMP 10 ug/mL) came to 0.989 ± 0.042; in assay [2] (agonist: LPS 0.1 ug/mL), 1.5 ± 0.28; in assay [2] (agonist: MPLA […]), 1.23 ± 0.12. For the same compound, the viability score in assay [3] was 1 (active).

As to `CC1(C)CCC2(C(=O)O)CCC3(C)C(=CCC4C5(C)CCC(O)C(C)(C)C5CCC43C)C2C1` (stereo unspecified), the NF-kB reporter is 1.18 ± 0.28 in assay [1] (setting [4]), 1.12 ± 0.088 in assay [1] (agonist: LPS 0.1 ug/mL) and 0.942 ± 0.095 in assay [1] (agonist: MPLA […]). Also, the IRF reporter came out at 0.878 ± 0.03 in assay [2] (agonist: 3'3'-cGAMP 10 ug/mL), 1.3 ± 0.18 in assay [2] (agonist: LPS 0.1 ug/mL) and 1.24 ± 0.18 in assay [2] (agonist: MPLA […]). In addition, the viability score in assay [3] is 0.999 (active).

For `NC(=O)c1cc2ccccc2oc1=NCc1ccccc1`, the NF-kB reporter in assay [1] (setting [4]) worked out at 0.907 ± 0.09; in assay [1] (agonist: LPS 0.1 ug/mL), 1.06 ± 0.067; in assay [1] (agonist: MPLA […]), 0.91 ± 0.1. Moreover, the IRF reporter in assay [2] (agonist: 3'3'-cGAMP 10 ug/mL) stood at 0.946 ± 0.023; in assay [2] (agonist: LPS 0.1 ug/mL), 1.16 ± 0.16; in assay [2] (agonist: MPLA […]), 1.07 ± 0.22. Besides, the viability score in assay [3] is 1.01 (active).

In the case of `CCCCN(CCCC)CC(=O)Nc1c2c(nc3ccccc13)CCC2.O=C(O)C(=O)O`, the NF-kB reporter in assay [1] (setting [4]) came out at 0.63 ± 0.035; in assay [1] (agonist: LPS 0.1 ug/mL) it was 1.1 ± 0.067; in assay [1] (agonist: MPLA […]), 1.15 ± 0.068. The IRF reporter in assay [2] (agonist: 3'3'-cGAMP 10 ug/mL) turned out to be 1.38 ± 0.053; in assay [2] (agonist: LPS 0.1 ug/mL), 1.98 ± 0.13; in assay [2] (agonist: MPLA […]), 0.98 ± 0.15. In assay [3], the viability score is 0.308 (inactive).

With `CC(C)CN(CC(O)C(Cc1ccccc1)NC(=O)OC1COC2OCCC12)S(=O)(=O)c1ccc(N)cc1` (stereo unspecified) [Prestw-1802], the NF-kB reporter came out at 1.53 ± 0.34 in assay [1] (setting [4]), 1.52 ± 0.14 in assay [1] (agonist: LPS 0.1 ug/mL) and 1.84 ± 0.15 in assay [1] (agonist: MPLA […]). Also, the IRF reporter is 0.872 ± 0.069 in assay [2] (agonist: 3'3'-cGAMP 10 ug/mL), 0.827 ± 0.22 in assay [2] (agonist: LPS 0.1 ug/mL) and 0.953 ± 0.14 in assay [2] (agonist: MPLA […]). Also, the viability score in assay [3] was 0.981 (active).

In the case of `Oc1nc[nH]n1`, the figures for the NF-kB reporter in assay [1] (setting [4]), in assay [1] (agonist: LPS 0.1 ug/mL) and in assay [1] (agonist: MPLA […]) were 1.05 ± 0.087, 0.927 ± 0.067 and 1.02 ± 0.022, respectively. In addition, the IRF reporter came out at 1 ± 0.06 in assay [2] (agonist: 3'3'-cGAMP 10 ug/mL), 0.923 ± 0.04 in assay [2] (agonist: LPS 0.1 ug/mL) and 0.838 ± 0.074 in assay [2] (agonist: MPLA […]). In addition, in assay [3], the viability score was 1 (active).

Take `Brc1ccc(-c2nc(-c3ccccc3)cc(N3CCOCC3)n2)cc1`: the NF-kB reporter in assay [1] (setting [4]) was 1.05 ± 0.089; in assay [1] (agonist: LPS 0.1 ug/mL) it was 1.01 ± 0.066; in assay [1] (agonist: MPLA […]), 1.01 ± 0.039. Further, the IRF reporter in assay [2] (agonist: 3'3'-cGAMP 10 ug/mL) worked out at 0.961 ± 0.097; in assay [2] (agonist: LPS 0.1 ug/mL), 1.11 ± 0.1; in assay [2] (agonist: MPLA […]), 1.09 ± 0.16. The viability score in assay [3] was 1 (active).
